Rows were chosen to be rich in hits. Some 3.4% of all compounds tested hit in one or more screens of this group.
PLC-beta3 inh: blocks human PLC-beta3 enzyme activity | inhibition, % at 12.2 µM | 0.18% of 370,000 active | Purified PLC-beta3, fluorogenic substrate, fluorescence; in the data active = inhibition above about 11%
Target sequence (Q01970 whole entry, looked up): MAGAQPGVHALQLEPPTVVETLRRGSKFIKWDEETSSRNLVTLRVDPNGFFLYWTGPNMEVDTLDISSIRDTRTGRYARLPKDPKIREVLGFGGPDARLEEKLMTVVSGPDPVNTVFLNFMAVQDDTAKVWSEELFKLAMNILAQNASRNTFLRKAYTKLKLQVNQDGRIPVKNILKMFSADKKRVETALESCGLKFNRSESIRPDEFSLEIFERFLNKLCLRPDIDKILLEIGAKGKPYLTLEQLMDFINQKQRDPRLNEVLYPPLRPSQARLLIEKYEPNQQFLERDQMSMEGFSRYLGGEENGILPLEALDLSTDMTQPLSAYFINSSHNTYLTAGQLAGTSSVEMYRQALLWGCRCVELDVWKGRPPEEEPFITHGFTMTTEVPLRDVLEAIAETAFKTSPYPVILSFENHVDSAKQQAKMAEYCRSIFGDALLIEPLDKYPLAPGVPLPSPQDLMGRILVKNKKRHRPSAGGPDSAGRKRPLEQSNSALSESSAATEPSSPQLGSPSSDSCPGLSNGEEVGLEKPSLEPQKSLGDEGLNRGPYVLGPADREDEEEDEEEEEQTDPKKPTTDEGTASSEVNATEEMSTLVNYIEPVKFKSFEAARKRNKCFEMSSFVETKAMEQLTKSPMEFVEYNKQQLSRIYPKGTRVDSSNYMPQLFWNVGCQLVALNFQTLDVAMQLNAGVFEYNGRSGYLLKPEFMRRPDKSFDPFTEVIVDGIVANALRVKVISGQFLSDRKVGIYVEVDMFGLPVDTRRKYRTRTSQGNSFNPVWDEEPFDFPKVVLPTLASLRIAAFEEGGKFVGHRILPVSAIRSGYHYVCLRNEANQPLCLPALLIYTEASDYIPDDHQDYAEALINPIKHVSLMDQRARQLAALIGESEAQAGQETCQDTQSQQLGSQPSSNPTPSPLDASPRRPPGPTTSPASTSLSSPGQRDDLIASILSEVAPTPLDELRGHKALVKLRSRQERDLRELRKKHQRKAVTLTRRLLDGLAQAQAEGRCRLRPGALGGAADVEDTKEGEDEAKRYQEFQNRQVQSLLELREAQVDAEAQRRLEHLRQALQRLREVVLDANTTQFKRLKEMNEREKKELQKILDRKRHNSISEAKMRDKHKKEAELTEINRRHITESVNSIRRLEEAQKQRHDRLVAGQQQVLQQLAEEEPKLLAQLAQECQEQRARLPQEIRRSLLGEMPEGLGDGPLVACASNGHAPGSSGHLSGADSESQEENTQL
ADAM17 inh: ADAM17 inhibition, QFRET primary screen; recombinant ADAM17, EDANS/DABCYL FRET peptide cleavage; inhibition, % at 6.95 µM; 0.83% of 370,000 active; AID 720648;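 active = inhibition above the mean of compounds lying between control limits plus 3 SD, set per campaign, cut at about 8.5% in these data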
sPLA2-III inh: Inhibits HGIII-sPLA2 liposome hydrolysis, primary screen. QFRET BODIPY PC-A2 liposome hydrolysis, fluorescence. inhibition, % at 12.2 µM. 0.56% of 370,000 active. AID 743126;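 active = inhibition above mean plus 3 SD of compounds lying within the high and low control bounds, cut at about 19% in these data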
KLK7 zymogen act: activates the human kallikrein-7 zymogen | activation, % at 7 µM | AID 652039 | 0.9% of 370,000 active | purified proKLK7, EDANS-DABCYL substrate fluorescence; 100% is mature enzyme control, 0% vehicle | P49862;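 active = activation above the mean of all tested compounds plus 3 SD, computed per campaign excluding outliers beyond control limits, cut at about 13% in these data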
PLC-gamma1 inh: inhibitors of human phospholipase C gamma1; purified PLC-gamma1, fluorogenic substrate, fluorescence; inhibition, % at 12.2 µM; 0.84% of 370,000 active; AID 720700
ADAM10 inh: inhibits human ADAM10. 0.62% of 370,000 active. recombinant ADAM10, EDANS/DABCYL FRET peptide cleavage, 3 h. inhibition, % at 7 µM;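 active = inhibition above a per-campaign cutoff equal to the mean of compounds falling between control-based bounds plus 3 SD, cut at about 20% in these data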
PLCgamma1 ctr: counter-screen for PLC-beta3 inhibitors: inhibitors of human PLC-gamma1. shares compounds with PLC-gamma1 inh. purified PLC-gamma1, fluorogenic substrate, fluorescence. inhibition, % at 12.3 µM. 3.1% of 3,300 active. AID 743258
PLCbeta3 conf: human PLC-beta3 inhibition, confirmation | shares compounds with PLC-gamma1 inh | purified PLC-beta3, fluorogenic substrate fluorescence | inhibition, % at 12.3 µM | 1% of 3,300 active | AID 743261; in the data active = inhibition above about 11%
A number is an active result; . = inactive; / = no result given. Rule as the data show it, unless noted: active = inhibition above about 9.5%; inactive = the rest.

SMILES	PLC-beta3 inh	ADAM17 inh	sPLA2-III inh	KLK7 zymogen act	PLC-gamma1 inh	ADAM10 inh	PLCgamma1 ctr	PLCbeta3 conf
CCCCCCN1CCN(C2CN(Cc3cn(Cc4ccc(C)cc4)nn3)S(=O)(=O)C2)CC1 (centres undefined)	.	.	.	.	14.5	.	.	.
c1ccc2c(c1)CC1(CCCC1)n1nnnc1-2	.	.	.	.	.	.	/	/
COc1ccc(C(Nc2ccccn2)c2c(NC(=O)c3ccco3)sc(C)c2C)cc1OC (centres undefined)	.	.	.	.	.	.	/	/
Cc1ccc(-c2nc(CN3CCCC(C(=O)N4CCOCC4)C3)c(C)o2)cc1 (centres undefined)	.	.	.	.	.	.	/	/
COc1cccc(N2CCN(C(=O)Cn3c(=O)oc4ccccc43)CC2)c1	.	.	.	.	9.8	.	.	.
c1ccc(Nc2cc(Nc3ccccc3)[nH]n2)cc1	.	.	.	.	22	.	.	.
Cc1cccc(OCCCC(=O)Nc2ccc(N(C)C)cc2)c1	.	.	.	.	.	.	/	/
COC(=O)[C@]12C[C@H](CC(=O)N3CCCC3)C(=O)N(CCC3=CCCCC3)C1=C[C@H](C1CCCC1)O[C@@H]2C	.	.	.	.	11	.	.	.
Cc1nn(CCOc2ccccc2)c(=O)n1-c1ccc(F)cc1	.	.	.	.	11	.	.	.
CC(C(=O)Nc1ccccc1)N(C)Cc1cccs1 (centres undefined)	.	.	.	.	.	.	/	/
O=C(COC(=O)C1=COCCO1)Nc1ccccc1Oc1ccccc1	11	.	.	.	.	.	.	.
COCCn1cc(C(=O)c2cc(Br)ccc2O)cc(C#N)c1=O	.	.	.	.	.	.	/	/
O=C(COc1ccc(F)c(Cl)c1)N[C@H]1CCCN(CC2CC2)C1	.	.	.	/	.	.	/	/
COc1ccc(CC(NC(C)=O)C(=O)NC2CCN(C(=O)Nc3ccccc3C)CC2)cc1OC (centres undefined)	.	.	.	.	11	.	.	.
Cc1nc([N+](=O)[O-])cn1CCCCN1C(=O)c2ccccc2C1=O	.	.	.	.	11	.	.	.
O=c1c2ccccc2sn1-c1ccc(Cl)cc1Cl	16	.	.	.	.	.	.	.
C[C@@H]1CN([C@@H](C)CO)C(=O)CCCn2cc(nn2)CO[C@H]1CN(C)C(=O)c1ccncc1	.	.	.	.	.	.	/	/
COc1ccc(NC(=O)N(C)C[C@H]2Oc3c(NC(=O)NC(C)C)cccc3C(=O)N([C@H](C)CO)C[C@@H]2C)cc1	11	.	.	.	.	.	.	.
CSc1ccc(CN(C)C(=O)C23CC4CC(CC(Cl)(C4)C2)C3)cc1	.	.	.	.	.	.	/	/
Cc1ccc2cc3cc(C(=O)NCCCN4CCCC4)oc3nc2c1	.	.	.	.	.	.	/	/
COC(=O)[C@]12C[C@H](CC(=O)N3CCN(C(=O)c4ccco4)CC3)C(=O)N(CCC3=CCCCC3)C1=C[C@H](C1CCCC1)O[C@@H]2C	.	.	.	.	.	.	/	/
NN1C(=O)/C(=C\c2ccco2)SC1=S	.	.	.	.	17.6	.	.	.
Cc1ccc(NC(=O)NCc2ccco2)cc1[N+](=O)[O-]	.	.	.	.	.	.	/	/
Cc1cc(C)cc(-c2nnc(SCC(=O)c3c(N)n(C4CC4)c(=O)[nH]c3=O)o2)c1	.	.	.	.	.	.	/	/
CCOC(=O)C1=C(C)Nc2nnnn2C1c1ccccc1Cl (centres undefined)	.	.	.	.	.	.	/	/
SMILES	PLC-beta3 inh	ADAM17 inh	sPLA2-III inh	KLK7 zymogen act	PLC-gamma1 inh	ADAM10 inh	PLCgamma1 ctr	PLCbeta3 conf
CCN(CC)C(=O)C1=C(C)N(Cc2ccc(C(C)(C)C)cc2)C(=O)C(CC(=O)NC2CCCC2)C1 (centres undefined)	.	.	.	.	11.5	.	.	.
COc1ccc(CCN(C)C(=O)c2oc3ccccc3c2C)cc1OC	.	.	.	.	.	.	/	/
COc1cccc(/C=N/NC(=O)c2ccc(-n3cnnn3)cc2)c1	.	.	.	.	.	.	/	/
CC(C)(CNc1ccc([N+](=O)[O-])cc1Cl)N1CCOCC1	.	.	.	.	.	.	/	/
CCOCCCNC(=O)C(c1ccc(C)cc1)N(Cc1ccc2c(c1)OCO2)C(=O)CNC(C)=O (centres undefined)	.	.	.	.	13	.	.	.
COc1ccc(CNc2nc3c(c(=O)n(Cc4ccc(Cl)cc4)c(=O)n3C)n2C)cc1	.	.	.	.	10	.	.	.
Cc1n[nH]c(C)c1NC(=O)CN1CCN(S(=O)(=O)c2ccc(C(F)(F)F)cc2)CC1	.	.	.	.	10	.	.	.
CCCNC(=O)c1cc2c(C(F)(F)F)nn(C)c2s1	.	.	.	.	13	.	.	.
Nc1ccc2c(c1)C(=O)C(=O)c1ccccc1-2	.	.	.	.	53	.	51	.
Cc1ccc(S(=O)(=O)N2CCN(C(=O)COC(=O)c3cncc(Br)c3)CC2)c(C)c1	.	.	.	.	.	.	/	/
CCOC(=O)N1CCN(C(=O)CN(c2cccc(C)c2)S(=O)(=O)c2ccc(C)cc2)CC1	.	.	.	.	19.6	.	.	.
Cc1cccc(N2C(=O)C3CCCN3C2=S)c1C (centres undefined)	.	.	.	.	.	.	/	/
Cc1ccc(C(=O)N/C(=C/c2cccnc2)C(=O)N2CCCCCC2)cc1	.	.	.	.	.	.	/	/
Cc1ccc(-c2nnn(CC(=O)Nc3ccccc3N3CCOCC3)n2)cc1	.	.	.	.	10.5	.	.	.
CC(C)(C)OC(=O)N[C@H](C(=O)OC(C)(C)C)c1ccc2c(c1)OCO2	.	.	.	.	10	.	.	.
CNC(=O)CN1C(=O)CSc2ncccc21	14	.	.	.	.	.	.	.
O=C(Cc1ccc(Br)cc1)Nc1cccc(Cl)c1	.	.	.	.	.	.	/	/
CCn1ccnc1CN(C)Cc1cn(-c2cccc(C)c2)nc1-c1cccc(F)c1	.	.	.	.	.	.	/	/
NC(=O)c1c(NC(=O)c2ccncc2)sc2c1CCCC2	.	.	.	.	.	.	/	/
COC(=O)c1cc(COC(=O)c2nc3nc(C)cc(C)n3n2)oc1C	12	.	.	.	.	.	.	.
Cc1ccc(S(=O)(=O)NC(C)(C)CSc2nncn2N)cc1	.	.	.	.	11	.	.	.
O=C(CCc1ccc(S(=O)(=O)NC2CCCCC2)cc1)Nc1ccccc1	.	.	.	.	.	.	/	/
CC(=C/C(=O)O)/C(=C/c1ccccc1)C(=O)O	.	.	.	.	10.4	.	.	.
CC1CCN(C(=O)c2ccc3c(c2NCCO)C(=O)c2ccccc2C3=O)CC1	15.1	.	.	.	10.2	.	.	.
COc1ccc(CNCC(O)(c2ccc(Cl)cc2)c2ccc(Cl)cc2)cc1OC	.	.	.	.	9.8	.	.	.
